Data published in PubChem BioAssay (Tox21).
Unmarked numbers belong to inactive results. Inconclusive results are not listed. A call without a number means that no potency is given here. Calls of active or inactive are those of the source. The call rests on the fitted dose curve; in most records, active means well fitted curve in the direction sought with a large enough effect in the repeat runs; inconclusive means weak or mixed curves; inactive means no such curve, though single readings can be large; an effect the other way counts as inactive or inconclusive.

What was measured:
[1] = qHTS RealTime-Glo MT Cell Viability Assay in HEK293 cells - 0 hour (AID 1224880); further: top concentration of the series differs between compounds; nearly all actives have a fitted effect of over 45% in size
Procedure, shortened: (§1)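 Real-time viability in HEK293: signal arises when living cells convert a prosubstrate for NanoLuc in the medium, so luminescence tracks viable cell number. Compound (23 nL, DMSO) added 5 h post-seeding; kinetic reads at 0–40 h, 37 C.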

[2] = A CellTox Green Cytotoxicity Assay to monitor cytotoxicity in HEK293 cells - 32 hour (AID 1224881); further: nearly all actives have a fitted effect of over 40% in size
Procedure, shortened: (§2)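 Cells (HEK293, 600/well) and dye reagent are dispensed together. After 5 h at 37 C, 23 nL compound is pinned in. Plates stay at 37 C for 40 h with fluorescence read at 0h, 8h, 16h, 24h, 32h and 40h.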

[3] = A CellTox Green Cytotoxicity Assay to monitor cytotoxicity in HepG2 cells - 0 hour (AID 1224882); further: nearly all actives have a fitted effect of over 35% in size
Procedure, shortened: (§3)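 Cells and non-lytic dye reagent are dispensed together (600 HepG2 cells/well) and incubated 5 h before DMSO compound transfer. Kinetic fluorescence is then recorded in the same wells during 40 h at 37 C.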

[4] = A CellTox Green Cytotoxicity Assay to monitor cytotoxicity in HEK293 cells - 8 hour (AID 1224884); further: nearly all actives have a fitted effect of over 35% in size
Procedure, shortened: as §2

[5] = qHTS RealTime-Glo MT Cell Viability Assay in HepG2 cells - 16 hour (AID 1224885); further: nearly all actives have a fitted effect of over 50% in size
Procedure, shortened: (§4)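 Viability was tracked continuously by NanoLuc luminescence from prosubstrate reduced by living HepG2 cells, at successive time points over 40 h of compound exposure. Cells with reagent were preincubated 5 h at 37 °C before compound addition.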

[6] = qHTS RealTime-Glo MT Cell Viability Assay in HEK293 cells - 24 hour (AID 1224886); further: nearly all actives have a fitted effect of over 50% in size; further: potency means the concentration at half of the fitted maximal effect
Procedure, shortened: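 Viability tracked continuously by luminescence as live cells reduce a prosubstrate for NanoLuc; HEK293 cells preincubated 5 h, compound-treated at 37 C, and read at 0, 8, 16, 24, 32 and 40 h.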

[7] = qHTS RealTime-Glo MT Cell Viability Assay in HEK293 cells - 8 hour (AID 1224887); further: nearly all actives have a fitted effect of over 50% in size; further: potency means the concentration at half of the fitted maximal effect
Procedure, shortened: as §1

[8] = A CellTox Green Cytotoxicity Assay to monitor cytotoxicity in HEK293 cells - 16 hour (AID 1224888); further: nearly all actives have a fitted effect of over 35% in size
Procedure, shortened: as §2

[9] = A CellTox Green Cytotoxicity Assay to monitor cytotoxicity in HepG2 cells - 32 hour (AID 1224883); further: nearly all actives have a fitted effect of over 50% in size
Procedure, shortened: as §3

[10] = qHTS RealTime-Glo MT Cell Viability Assay in HepG2 cells - 0 hour (AID 1224889); further: nearly all actives have a fitted effect of over 50% in size
Procedure, shortened: as §4

| SMILES | outcome [1] | Potency [2] | Potency [3] | Potency [4] | outcome [5] | Potency [6] | Potency [7] | Potency [8] | Potency [9] | Potency [10] |
| --- | --- | --- | --- | --- | --- | --- | --- | --- | --- | --- |
| C=CCOc1nc(OCC=C)nc(OCC=C)n1 | inactive | inactive | inactive | inactive | inactive | inactive | inactive | inactive |  |  |
| CCCCN(CCO)CCO | inactive | inactive | inactive | inactive | inactive | inactive | inactive | inactive |  |  |
| C#CC(O)C(CC)CCCC (centres undefined) | inactive | inactive | inactive |  | inactive | inactive | inactive | inactive | inactive | inactive |
| OC1OC[C@@H](O)[C@H](O)[C@H]1O (some centres undefined) | inactive | inactive | inactive | inactive | inactive | inactive | inactive | inactive |  | inactive |
| COc1ccc(NC(C)=O)cc1 | inactive | inactive | inactive | inactive | inactive | inactive | inactive | inactive |  |  |
| CC(C)c1cccc(O)c1 | inactive | inactive | inactive | inactive | inactive | inactive | inactive | inactive |  | inactive |
| CCCCCCC(CCCCCCCCCCC(=O)OCC(COC(C)=O)OC(C)=O)OC(C)=O (centres undefined) | inactive | inactive | inactive | inactive | inactive | inactive | inactive | inactive |  | inactive |
| CN(C)CCOC(c1ccc(Cl)cc1)c1ccccn1 (centres undefined) | inactive | inactive | inactive | inactive | inactive | inactive | inactive | inactive |  | inactive |
| CCO[Si](C)(OCC)OCC | inactive | inactive | inactive | inactive | inactive | inactive | inactive | inactive |  | inactive |
| CCCC(C)C(=O)O (centres undefined) | inactive | inactive | inactive | inactive | inactive | inactive | inactive | inactive |  | inactive |
| Nc1nc2c(ncn2CCC(CO)CO)c(=O)[nH]1 | inactive | inactive | inactive | inactive | inactive | inactive | inactive | inactive |  | inactive |
| CCN1CCCC(OC(=O)C(c2ccccc2)c2ccccc2)C1 (centres undefined) | inactive | inactive | inactive | inactive | inactive | inactive | inactive | inactive |  |  |
| CC(C)(O)C(=O)c1ccc(OCCO)cc1 | inactive | inactive | inactive | inactive | inactive | inactive | inactive | inactive |  |  |
| CC/C=C\CCCCO | inactive | inactive | inactive | inactive | inactive | inactive | inactive | inactive |  | inactive |
| NS(=O)(=O)c1cc2c(cc1C(F)(F)F)NC(Cc1ccccc1)NS2(=O)=O (centres undefined) | inactive | inactive | inactive | inactive | inactive | inactive | inactive | inactive |  | inactive |
| O=S(=O)(c1cccc2cnccc12)N1CCCNCC1 | inactive | inactive | inactive | inactive | inactive | inactive | inactive | inactive |  |  |
| CNC(=O)c1c(I)c(NC(=O)CCCCC(=O)Nc2c(I)c(C(=O)O)c(I)c(C(=O)NC)c2I)c(I)c(C(=O)O)c1I | inactive | inactive | inactive | inactive | inactive | inactive | inactive | inactive |  | inactive |
| CCCCCCCCC=O | inactive | inactive | inactive | inactive | inactive | inactive | inactive | inactive |  | inactive |
| COC(=O)[C@H]1[C@H]2C[C@@H]3c4[nH]c5cc(OC)ccc5c4CCN3C[C@H]2C[C@@H](OC(=O)COc2ccc(OC)cc2)[C@@H]1OC | inactive | inactive | inactive |  | inactive | inactive | inactive | inactive | inactive | inactive |
| CCOC(=O)Cn1c(=O)sc2cccc(Cl)c21 | inactive | inactive | inactive | inactive |  | inactive | inactive | inactive | inactive | inactive |
| NC(=O)CCCCC1CCSS1 (centres undefined) | inactive | inactive |  | inactive | inactive | inactive | inactive | inactive | inactive | inactive |
| C#CC(O)CCCCC (centres undefined) | inactive | inactive | inactive | inactive | inactive | inactive | inactive | inactive |  | inactive |
| CCCCCCCCCCCCCCCCCCOCC(O)CO (centres undefined) | inactive | inactive |  | inactive | inactive | inactive | inactive | inactive |  |  |
| NC(=O)Nc1nc2ccccc2[nH]1 | inactive |  | inactive | inactive | inactive | inactive | inactive |  | inactive | inactive |
| c1cc(CN2CCCCC2)cc(OCCCNc2nc3ccccc3s2)c1 | inactive | inactive | inactive | inactive |  | 9.52 µM (active) | 9.52 µM (active) | inactive |  | inactive |
| CCOC(=O)Nc1ccc2c(c1)N(C(=O)CCN1CCOCC1)c1ccccc1S2 | inactive | inactive | inactive | inactive | inactive | inactive | inactive | inactive |  | inactive |
